Experimental data: the supplement of paper PMC6555819

Test system: PPARg DBDmut IVT, anti-PPARg (DBD mutation: PPARg1 K132A/R137A, NR concentration 270 nM)
Assay: PBM binding z-score (relative to random genomic background probes); higher = stronger binding; sequences stand for … in GC…GCGATTGACAGCGTAGAATGAAGG
How it was run: (§1)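 The probes on custom Agilent 4×180K protein-binding microarrays were double-stranded, with 34-nt variable regions bearing direct-repeat seeds, single-nucleotide variants, half-site ablations and random human genomic background sequences. Incubation lasted 1 h with ligand-free nuclear receptor dimers in PBS pH 7.4, 2% milk, 0.02% Triton X-100, 1 mM DTT, 0.2 mg/mL BSA and 0.4 mg/ml salmon testes DNA. Antibodies against each partner (one per run) detected bound dimers, and fluorescence scans were regression-normalized. Binding z-scores take the random background probes as reference.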

Going from TGTCAAAGTTCAAAGGTAATGTAAGTATCCACAC to GCTTGTAGATCTAGGTTAAGAAAGACTAAGCTAA, the PBM binding z-score falls from 1.26 to 0.399.

First: TCTAGTTGGTCACGGAGGTCACATACGACGGGTA
Second: TGAATGAGGTTAAAGATCAGCGAACGTGGCGTCG
The PBM binding z-score of the first is higher: 1.14 for the first, 0.131 for the second.

Compared with TCTTGTACATCAATAGAGGTTAAGAAAGTGCGCT, GGAACGCGGGCAAGTTGATAGCAGAGTTTGATGG is lower in PBM binding z-score: 1.13 for the first, -1.56 for the second.

First: AGTCAAAGTTCAGGACGAGGTAACGGAAAGCACG
Second: ACAGACAGGTGAGAGAAGGTAACTCAGCTGGACG
The PBM binding z-score of the first is higher: 0.337 for the first, -0.367 for the second.

Compared with TCATATAGGTAAATGCTAGGGGAAAGTCCGATCT, CCTTACGGGTCACTCCAGGTTATTGCATCGGAGT is lower in PBM binding z-score: 1.29 for the first, 1.01 for the second.

Going from GCAGACAGGAGAAACGCAGGTAACTCAGGGTGGC to CCGAGTACGTTATGGGGCATTCAGGCAACGGTGA, the PBM binding z-score rises from -0.99 to -0.78.

Compared with TCGAGTAGGCTAGTCGGGGCATTCAGCCAACATA, CCAGACAGGTGAAAGGTAACTCAGTCTGGTACGC is higher in PBM binding z-score: -1.24 for the first, -0.0766 for the second.

First: CTCGAAAGGTCGGTTGAGGTGAGGATACGGATAA
Second: TTACCAAGGTGAAGGTAGTTGATCCCTCTGTAGA
The PBM binding z-score of the first is lower: -0.445 for the first, -0.0185 for the second.

Going from CCGACCGGGGCATAAGGTTACCATAAGCCAGCCC to CATACAGGGTCAGCTCGGCCAGAGTAGGGACGGC, the PBM binding z-score rises from -1.51 to 0.134.

Going from ACTTGTTGGTCAGCTGAGGTCACACACAATTCGG to CCTGCTAGGTAATGGTCAGCTAATCTACAGTATG, the PBM binding z-score falls from 0.437 to -0.811.

Going from CGTCCAGGGTCATAGGAGGTCAGTGAAGACAGAT to CCTTACGGTTCACTCCAGGTTATAGCATCGGAGT, the PBM binding z-score rises from -0.113 to 1.01.

Compared with AGTCAGAGTTCAGGACGAGGTAACGTAAAGCACG, TCAGACAGGCGAAGGTAACTCAGGTACGCAGTCG is lower in PBM binding z-score: -0.341 for the first, -0.776 for the second.

Compared with CGCCCAAGGTCAGAGAGGTCAGTGAATGCCGAGT, GCATATAGGTAATACAAAGTGAAAGTCCGATTGT is higher in PBM binding z-score: -0.732 for the first, 1.36 for the second.

First: CGAACTAGATCATCCAGGACAGTGAATACATTGA
Second: CTACCAAGGTGAACAAGGTGGTTGATTACTATTC
The PBM binding z-score of the first is higher: 0.684 for the first, -0.57 for the second.

Compared with ACATACGGGTCAACGAGGTTATAGCACGCGTATA, CGTCCAAGGTCAAGGTCAGTAAAAGAGACTCGAA is lower in PBM binding z-score: 0.961 for the first, 0.71 for the second.

Compared with GCGACTGGGGCATCAGCAGGTAACCATAACTTAA, ATATGTAGATTAGCTGGGGTCATTCAGACTAGGC is higher in PBM binding z-score: -0.924 for the first, 1.4 for the second.

Compared with ACTAGTTGGTCAGCTGAGGTCCCACACAATTCGG, AGAGTGAGGTTATACGTAGATCAGGGAAGAAAGT is lower in PBM binding z-score: 1.01 for the first, 0.722 for the second.

Going from GCTAGCAGGCCATTTGGGGCACTCAATGACGGGC to GCTAGTTGGTCAGGAAAAGGTCACACACCGGTCG, the PBM binding z-score rises from -1.74 to 0.0698.

Compared with CCGACTGGGGCATAAGGTTACCACAAGCCAGCCC, ACTAGTTGGTCAGCAGAGGTCACACACAATTCGG is higher in PBM binding z-score: -1.03 for the first, 0.493 for the second.

Compared with TCTTGTAGATCAAAGGTTAAAAAAGCCGAAGCCT, CCGACTGGTGCATAAGGTTACCATAAGCCAGCCC is lower in PBM binding z-score: 0.625 for the first, -1.4 for the second.

Test system: PPARg homodimer (NR concentration 180 nM)
Assay: as above
How it was run: as §1

Compared with TGTCAAAGTTCAAAGGTAATGTAAGTATCCACAC, GCTTGTAGATCTAGGTTAAGAAAGACTAAGCTAA is lower in PBM binding z-score: 3.02 for the first, -1.08 for the second.

Compared with TCTAGTTGGTCACGGAGGTCACATACGACGGGTA, TGAATGAGGTTAAAGATCAGCGAACGTGGCGTCG is lower in PBM binding z-score: 2.46 for the first, 0.5 for the second.

First: TCTTGTACATCAATAGAGGTTAAGAAAGTGCGCT
Second: GGAACGCGGGCAAGTTGATAGCAGAGTTTGATGG
The PBM binding z-score of the first is higher: 0.454 for the first, -0.831 for the second.

Going from AGTCAAAGTTCAGGACGAGGTAACGGAAAGCACG to ACAGACAGGTGAGAGAAGGTAACTCAGCTGGACG, the PBM binding z-score falls from 2.37 to -0.0826.

Going from TCATATAGGTAAATGCTAGGGGAAAGTCCGATCT to CCTTACGGGTCACTCCAGGTTATTGCATCGGAGT, the PBM binding z-score rises from 0.609 to 2.9.

First: GCAGACAGGAGAAACGCAGGTAACTCAGGGTGGC
Second: CCGAGTACGTTATGGGGCATTCAGGCAACGGTGA
The PBM binding z-score of the first is higher: -0.201 for the first, -0.751 for the second.

First: TCGAGTAGGCTAGTCGGGGCATTCAGCCAACATA
Second: CCAGACAGGTGAAAGGTAACTCAGTCTGGTACGC
The PBM binding z-score of the first is lower: -0.694 for the first, 1.36 for the second.

First: CTCGAAAGGTCGGTTGAGGTGAGGATACGGATAA
Second: TTACCAAGGTGAAGGTAGTTGATCCCTCTGTAGA
The PBM binding z-score of the first is higher: 1.24 for the first, 0.00789 for the second.

First: CCGACCGGGGCATAAGGTTACCATAAGCCAGCCC
Second: CATACAGGGTCAGCTCGGCCAGAGTAGGGACGGC
The PBM binding z-score of the first is lower: 0.811 for the first, 0.989 for the second.

Compared with ACTTGTTGGTCAGCTGAGGTCACACACAATTCGG, CCTGCTAGGTAATGGTCAGCTAATCTACAGTATG is lower in PBM binding z-score: 2.22 for the first, -0.722 for the second.

Compared with CGTCCAGGGTCATAGGAGGTCAGTGAAGACAGAT, CCTTACGGTTCACTCCAGGTTATAGCATCGGAGT is lower in PBM binding z-score: 4.96 for the first, 1.62 for the second.

Compared with AGTCAGAGTTCAGGACGAGGTAACGTAAAGCACG, TCAGACAGGCGAAGGTAACTCAGGTACGCAGTCG is lower in PBM binding z-score: 1.36 for the first, -0.126 for the second.

Going from CGCCCAAGGTCAGAGAGGTCAGTGAATGCCGAGT to GCATATAGGTAATACAAAGTGAAAGTCCGATTGT, the PBM binding z-score falls from 3.98 to -0.267.

First: CGAACTAGATCATCCAGGACAGTGAATACATTGA
Second: CTACCAAGGTGAACAAGGTGGTTGATTACTATTC
The PBM binding z-score of the first is higher: 0.315 for the first, 0.187 for the second.

Going from ACATACGGGTCAACGAGGTTATAGCACGCGTATA to CGTCCAAGGTCAAGGTCAGTAAAAGAGACTCGAA, the PBM binding z-score rises from 2.67 to 4.59.

First: GCGACTGGGGCATCAGCAGGTAACCATAACTTAA
Second: ATATGTAGATTAGCTGGGGTCATTCAGACTAGGC
The PBM binding z-score of the first is lower: 0.206 for the first, 1.47 for the second.

Compared with ACTAGTTGGTCAGCTGAGGTCCCACACAATTCGG, AGAGTGAGGTTATACGTAGATCAGGGAAGAAAGT is higher in PBM binding z-score: 0.419 for the first, 1.66 for the second.

Compared with GCTAGCAGGCCATTTGGGGCACTCAATGACGGGC, GCTAGTTGGTCAGGAAAAGGTCACACACCGGTCG is higher in PBM binding z-score: -0.698 for the first, 5.18 for the second.

Going from CCGACTGGGGCATAAGGTTACCACAAGCCAGCCC to ACTAGTTGGTCAGCAGAGGTCACACACAATTCGG, the PBM binding z-score rises from 0.364 to 3.51.

Compared with TCTTGTAGATCAAAGGTTAAAAAAGCCGAAGCCT, CCGACTGGTGCATAAGGTTACCATAAGCCAGCCC is lower in PBM binding z-score: 1.22 for the first, 0.502 for the second.
